# Only some compounds are listed: those with a hit (about 1.5% of all), similar ones and a draw of the others.
# RAD52 inh – blocks human RAD52 DNA annealing. P43351. recombinant RAD52 DNA annealing, FRET fluorescence. inhibition, % at 18.7 µM. hit rate 0.46% among 360,000. AID 651710;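 active = every replicate showing at least 50% inhibition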
# CendR NRP1 mod – NRP-1/CendR interaction modulation. hit rate 0.85% among 360,000. FAM-RPARPAR peptide binding to NRP-1, fluorescence polarization. O14786. inhibition, % at 25 µM;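 active = inhibition or corrected inhibition above about 18%, plus a signal ratio from 0.5 to 1.5, limit read from the data, passing the limit was not always enough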
# N-glyco inh – blocks N-linked glycosylation in D54 reporter cells; reporter increase, % at 12.5 µM; hit rate 0.23% among 360,000; AID 588692; D54 ERlucT glycosylation luciferase reporter, 24 h; percent of 100 nM tunicamycin response;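 active = mean luciferase reporter signal, scaled so untreated is 0 and the glycosylation-blocking control 100, at or above a set limit in every replicate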;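 also: luciferase carries N-glycosylation sites so blocking glycosylation raises the light; 0% = median of neutral control wells and 100% = median of 100 nM tunicamycin wells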
# miR122 inh – miR-122 inhibition in Huh7 cells; Huh7 miR-122 Renilla luciferase sensor, 48 h; neutral wells = 0, positive control = 100; activation (reporter increase), % at 12.5 µM; hit rate 0.3% among 340,000; AID 602342;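 active = mean replicate activation score at least 90 and every replicate individually at or above 90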;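 also: higher luciferase means less miR-122 activity so hits act as miR-122 inhibitors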
# RAD54 branch – blocks human RAD54 Holliday junction branch migration; inhibition, % at 10.4 µM; Q92698; FAM/BHQ fluorescence; hit rate 0.14% among 360,000; AID 602329;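 active = mean normalized replicate activity at least 40 and at least half of replicates scoring 40 or more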;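 also: 0% = median of neutral control wells and 100% = median of positive control wells; inhibitors cause a drop in the FAM fluorescence signal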
# Target sequence (Q92698 whole entry, looked up): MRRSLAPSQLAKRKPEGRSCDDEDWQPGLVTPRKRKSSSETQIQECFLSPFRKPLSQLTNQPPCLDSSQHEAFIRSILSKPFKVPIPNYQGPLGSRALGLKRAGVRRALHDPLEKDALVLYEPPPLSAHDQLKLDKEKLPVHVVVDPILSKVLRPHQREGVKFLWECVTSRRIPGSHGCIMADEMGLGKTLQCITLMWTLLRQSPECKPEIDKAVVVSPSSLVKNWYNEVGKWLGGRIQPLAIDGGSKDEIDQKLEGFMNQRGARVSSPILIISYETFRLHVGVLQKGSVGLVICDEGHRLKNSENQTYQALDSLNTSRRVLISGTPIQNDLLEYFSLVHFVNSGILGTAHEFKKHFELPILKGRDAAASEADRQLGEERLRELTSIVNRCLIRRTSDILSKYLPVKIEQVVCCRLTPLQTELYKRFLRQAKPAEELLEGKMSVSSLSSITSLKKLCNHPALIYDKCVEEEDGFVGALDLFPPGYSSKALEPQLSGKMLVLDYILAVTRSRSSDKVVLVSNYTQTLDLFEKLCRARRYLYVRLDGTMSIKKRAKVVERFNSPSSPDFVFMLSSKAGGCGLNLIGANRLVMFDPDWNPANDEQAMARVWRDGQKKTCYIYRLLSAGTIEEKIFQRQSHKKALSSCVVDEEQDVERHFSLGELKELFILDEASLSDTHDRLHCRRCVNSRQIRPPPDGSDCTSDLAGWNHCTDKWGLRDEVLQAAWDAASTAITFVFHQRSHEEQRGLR
# FID counter – fluorescent intercalator displacement, NS3 helicase counter-screen. inhibition, % at 7.9 µM. hit rate 0.17% among 290,000. DNA fluorescent intercalator displacement, fluorescence; in the data active = inhibition above about 37%;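 also: 0% = vehicle and 100% = reference compound; higher means more ethidium bromide displaced from hairpin DNA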
# * hit, by the source's call; u = inconclusive; x = not tested or not shown; ! = a repeat was not active; [ ] = remark or other dose.
SMILES,RAD52 inh,CendR NRP1 mod,N-glyco inh,miR122 inh,RAD54 branch,FID counter
O=C(CSc1nnnn1-c1ccccc1)c1ccco1,6,13,1,0,x,-4
CC(C)(C)OC(=O)NCCCC[C@H](NC(=O)c1[nH]cnc1C(=O)Nc1ccccc1)C(=O)OC(C)(C)C,-12,21*,2,0,1,x
CN(C)c1ccc2c(c1)[C@H]1C[C@H](CC(=O)NCCN3CCCCC3)O[C@H](CO)[C@H]1O2,56*,x,x,-2[16.7 µM],38,x
O=P(OC1CCCCC1)(OC1CCCCC1)C(O)c1cccnc1 (configuration not stated),-10,1,-1,7,-4,-22
C[C@H](CO)N1C[C@H](C)[C@@H](CN(C)S(C)(=O)=O)Oc2ccc(NC(=O)Cn3cnnn3)cc2CC1=O,x,x,x,2[16.7 µM],-7,x
COc1ccc2c3c(n(C)c2c1)[C@@H](CO)N(C(C)=O)CC31CN(C(=O)C2CCOCC2)C1,3,x,x,x,x,x
COc1cc(S(=O)(=O)Nc2ccccc2N2CCCCC2)ccc1NC(C)=O,-10,17,2,111*,12,x
CC(Nc1ccc2ccccc2c1)C(=O)N/N=C/c1ccncc1 (configuration not stated),-14,25*,6,9,3,x
C[C@H]1CCCCO[C@H](CN(C)C)[C@@H](C)CN([C@@H](C)CO)C(=O)c2cc(NS(=O)(=O)c3ccc(F)cc3)ccc2O1,-18,x,x,0[16.7 µM],3,x
Cc1ccccc1OCC(O)CN1CCN(CCN2C(=O)c3cccc4cccc(c34)C2=O)CC1 (configuration not stated),1,15,20,x,x,2
O=c1oc(Nc2ccccc2F)nc2ccccc12,x,37*,2,0,-4,3
CO[C@@H]1CN(C)C(=O)c2ccc(NS(=O)(=O)c3cccc(F)c3)cc2OC[C@@H](C)N(C(=O)Cc2cccnc2)C[C@H]1C,-9,x,x,x,9,x
Cc1cc(C)c(NC(=O)CSc2cccc[n+]2[O-])c(C)c1,-6,2,2,-1,-8,x
O=C(c1ccc(S(=O)(=O)N2CCOCC2)cc1)N1CCc2ccccc21,-5,24*,4,12,-9,-20
C[C@H]1CN([C@@H](C)CO)C(=O)c2cccc(NC(=O)NC3CCCCC3)c2O[C@@H]1CN(C)S(=O)(=O)c1cn(C)cn1,6,x,x,-1[16.7 µM],5,x
COc1ccc(-c2csc(Nc3cccnc3)n2)cc1,x,25*,6,-2,x,-4
COC(=O)[C@@H]1[C@@H](CO)[C@@H]2Cn3c(ccc(-c4ccncc4)c3=O)[C@@H]2N1CC1CCCC1,-30,x,x,x,x,x
O=c1c2c(nc3nc(COc4ccccc4)[nH]n13)CCC2,x,10,1,-1,1,2
C[C@H](CO)N1C[C@H](C)[C@H](CN(C)Cc2ccccc2)Oc2cc(C#Cc3ccccn3)ccc2S1(=O)=O,-111,x,x,-7[16.7 µM],7,x
C=CC(=O)Nc1cccc(N(C)c2ccnc(Nc3ccc(N4CCN(C)CC4)cc3)n2)c1,x,3,-11,x,82*,x
C[C@H](CO)N1C[C@H](C)[C@H](CN(C)C(=O)Nc2cccc3ccccc23)Oc2c(NS(=O)(=O)c3ccc(Cl)cc3)cccc2C1=O,-2,x,x,-2[16.7 µM],-18,x
O=C(NCC1CC1)C1(S(=O)(=O)c2ccccc2)CC=CC1,-14,21*,2,-5,-2,-2
CCN(Cc1nc2ccccc2c(=O)[nH]1)C(=O)COc1ccccc1Cc1ccccc1,-18,-9,0,1,-11,x
COc1ccc(S(=O)(=O)N2c3cc(C)ccc3OCC2C(C)(C)C)cc1 (configuration not stated),x,-28,6,151*,12,-5
COc1ccc(CN(C)C[C@@H]2Oc3ccc(NC(=O)Nc4ccccc4)cc3C(=O)N([C@@H](C)CO)C[C@H]2C)cc1,17,x,x,17[16.7 µM],53*,x
SMILES,RAD52 inh,CendR NRP1 mod,N-glyco inh,miR122 inh,RAD54 branch,FID counter
O=C(C[C@H]1CC[C@@H]2[C@H](COC[C@H](O)CN2S(=O)(=O)c2ccccc2)O1)NCCN1CCCCC1,11,x,x,-4[16.7 µM],3,x
CCOc1cc(NC(=S)NCCCN2CCOCC2)c(OCC)cc1NC(=O)c1cccs1,8,24*,0,4,8,12
COc1ccc(NC(=O)N(C)C[C@@H]2Oc3ccc(NC(=O)Nc4ccc(C(F)(F)F)cc4)cc3C(=O)N([C@@H](C)CO)C[C@@H]2C)cc1,x,x,x,-8[16.7 µM],-12,x
Cc1ccc(Cl)c(NC(=O)CSc2cccc[n+]2[O-])c1Cl,-14,28*,0,-2,-1,x
CC(C)C[C@@H](C)C(=O)N(Cc1ccccc1)c1ccccc1,-13,32*,-4,-1,-3,x
COc1ccc2c(-c3cc4ccc(OCc5ccc(F)cc5)cc4oc3=O)cc(=O)oc2c1,-15,-7,37*,x,x,-2
O=C(CSc1nc2ccccc2n1Cc1ccccc1)N/N=C/c1ccccc1C(=O)O,-23,-15,0,-1,1,-40
C[C@H](CO)N1C[C@H](C)[C@@H](CN(C)C(=O)CN(C)C)Oc2cc(C#CC(C)(C)O)ccc2S1(=O)=O,5,x,x,16[16.7 µM],3,x
N#C[C@H]1N[C@H](CO)[C@@H]1c1ccc(-c2cccc(F)c2)cc1,-1,x,x,x,14,x
Cc1c(Cl)cccc1Nc1nc(N)nc(CN2CCc3ccccc3C2)n1,x,-1,44*,13,-4,-9
CC(=O)N1CCC(C(=O)N2CCN(S(=O)(=O)c3cccs3)CC2)CC1,1,37*,2,25,-17,-7
O=C(C[C@H]1CC[C@@H]2[C@H](COC[C@H](O)CN2C(=O)c2ccc3c(c2)OCO3)O1)NCCN1CCCC1,-11,x,x,x,x,x
COc1ccc(N2CCCC2)c(NC(=O)c2ccc(Br)o2)c1,-20,61*,-2,-5,-1,-3
Cc1ccc(S(=O)(=O)/N=C2\C=C(Nc3cccc(C(=O)O)c3)C(=O)c3ccccc32)cc1,2,45*,2,-5,5,4
CCc1c(C)nc2ncnn2c1N1CCCC(C(=O)NCc2ccc3c(c2)OCO3)C1 (configuration not stated),x,-4,-1,-7,12,-24
COc1cccc2c1OCC/C2=N\NC(=O)COc1ccccc1C,x,32*,0,x,x,-24
COc1ccc2c(c1)[C@H]1[C@H](CO2)[C@H](c2ccccc2)[C@]2(C)C(=O)Nc3ccc(Br)cc3C(=O)N12,-31,-7,41*,x,-1,x
CCc1ccc(/C=C2\SC(=S)N(CCCC(=O)N(CCO)c3ccccc3)C2=O)cc1,-16,28*,-3,-21,-6,x
CCN1CCN(C(=O)CCCn2c(C)c3cnn(-c4ccccc4)c(=O)c3c2C)CC1,-8,-11,-1,x,-1,3
COc1ccc(S(=O)(=O)N(C)CC(=O)N2CCCCC2)cc1Cl,8,27*,-1,x,-8,-16
O=C(NCc1ccccc1)C1CCC1,x,40*,1,x,x,5
COc1ccc(S(=O)(=O)N[C@H]2CC[C@@H](CC(=O)NCc3ccccc3F)O[C@H]2CO)cc1,-8,x,x,x,-1,x
Nc1ccc2nc(-c3ccc(-c4nc5ccc(N)cc5[nH]4)cc3)[nH]c2c1,-10,x,x,x,x,52*
C=CC(=O)Nc1cccc(Oc2ccnc(Nc3ccc(N4CCN(C)CC4)cc3)n2)c1,93*,3,-14,2,u,x
O=C(NCC[C@H]1CC[C@@H](NC(=O)C2CCOCC2)[C@H](CO)O1)c1ccc(F)cc1,3,x,x,x,-23,x

# High-throughput results (PubChem BioAssay)
